Measurements as given in the supplement of paper PMC4723716.
The full ranking holds about 3,600 compounds; the median of “viability index relative to DMSO control” is about 0.81, and the lowest 2% start at about 0.13. Many of the other results were omitted from the sample, so the lowest values are more common in it than they were.

These compounds were tested on Plasmodium falciparum NF54 stage V gametocytes (assay: viability index relative to DMSO control (fraction); higher = less gametocyte killing). Details: 1.25 µM, incubation time: 72 h.
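Also: Saponin-lysis sexual stage assay in serum-free medium: MitoTracker Red CMXRos staining plus saponin, high-content imaging, particle count per well divided by plate mean of DMSO wells.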

With `Cc1ccnc(Nc2nc(-c3ccccn3)cs2)c1` as the compound, how does the viability index read?
Its viability index is 0.0192.

For `COc1ccc(S(=O)(=O)N=C2C=C(Nc3ccccc3OC)C(=O)c3ccccc32)cc1`, which viability index is on record?
Its viability index is 0.0579.

Which viability index does the source give for `O=C1C(Nc2ccc(O)cc2)=CC(=NS(=O)(=O)c2cccs2)c2ccccc21` here?
The viability index was 0.306.

How did the viability index turn out when `O=[N+]([O-])c1ccc(C=NNc2nc(Nc3ccccc3)nc(Nc3ccccc3)n2)o1` was run?
The viability index was 0.0664.

`CCOC(=O)C1=C(C)NC2=C(C(=O)C(C(=O)OCC)C(c3ccc(OC)cc3)C2)C1c1ccc(OC)c(OC)c1` (stereo not given) was tested. Which viability index did it give?
The viability index was 0.683.

For `O=C(C=Cc1ccccc1)Nc1ccc(-c2nc3cc(NC(=O)C=Cc4ccccc4)ccc3[nH]2)cc1`, which viability index is on record?
Its viability index is 0.11.

For `O=C(c1ccc([N+](=O)[O-])cc1)c1ccc(Cl)c(Cl)c1`, which viability index is on record?
Its viability index is 0.574.

`Cn1c(SCc2cccc([N+](=O)[O-])c2)nc2c(c1=O)SCC2` was tested. Which viability index did it give?
The viability index was 0.818.

`Cc1cc(Nc2ccc(O)cc2)nc2cccc(O)c12` was tested. Which viability index did it give?
The viability index was 0.735.

For `Cc1cc(NCCCN(C)C)c2ccccc2n1`, which viability index is on record?
Its viability index is 0.888.

How did the viability index turn out when `CC(C)c1nc(N2CCN(C(=O)Nc3ccccc3)CC2)c(C#N)c2c1COC(C)(C)C2` was run?
The viability index was 0.0954.

With `CC(=O)N(C1=C(N(C)C)C(=O)c2ccccc2C1=O)c1ccc(Cl)c(Cl)c1` as the compound, how does the viability index read?
The viability index was 0.257.

How did the viability index turn out when `CN(C)CCNc1cc(-c2ccc3ccccc3c2)nc2ccccc12` was run?
Its viability index is 0.0331.

For `COc1cc2nc(Nc3ccc(F)cc3)nc(N)c2cc1OC`, which viability index is on record?
The viability index was 0.787.

Which viability index does the source give for `Nc1ccc(C(=O)Nc2ccc(-c3nc4ccccc4o3)cc2)cc1` here?
Its viability index is 0.703.

With `O=C(Nc1ccc2nc3n(c(=O)c2c1)CCCCC3)C(=O)N1CCN(c2cccc(Cl)c2)CC1` as the compound, how does the viability index read?
Its viability index is 0.432.

Which viability index does the source give for `O=C(Nc1ccc(-c2nc3cc(NC(=O)c4cccs4)ccc3[nH]2)cc1)c1cccs1` here?
The viability index was 1.05.

Which viability index does the source give for `CCC(=O)N(C1=C(NC)C(=O)c2ccccc2C1=O)C(C)C` here?
The viability index was 0.601.

With `COc1ccc(C=NNc2cc(C)nc3ccc(OC)cc23)c(OC)c1` as the compound, how does the viability index read?
Its viability index is 0.591.

With `Cc1cccc(-c2nc3cc(NC(=S)NC(=O)c4ccc(Cl)cc4)ccc3o2)c1` as the compound, how does the viability index read?
Its viability index is 0.808.

With `CCN1C(=Cc2sc3ccccc3[n+]2C)C=Cc2ccc(C)cc21` as the compound, how does the viability index read?
The viability index was 0.51.

`Cc1nc2sccn2c1-c1csc(Nc2ccccn2)n1` was tested. Which viability index did it give?
Its viability index is 0.89.

For `CC(C)c1ccc2c(c1)c1c3c([n+](C)ccn32)CCC1`, which viability index is on record?
The viability index was 1.22.

For `CC(=O)N(C1=C(N2CCCCC2)C(=O)c2ccccc2C1=O)c1cccc(F)c1`, which viability index is on record?
Its viability index is 0.833.

For `COc1cnc(-c2ccccn2)nc1NC(C)C`, which viability index is on record?
The viability index was 0.0307.

`O=C(c1ccccc1)N1CCc2nc(Cc3ccc(F)cc3Cl)sc2C1` was tested. Which viability index did it give?
Its viability index is 0.708.

How did the viability index turn out when `CCN(CC)c1ccc(N=Cc2ccc(Sc3nc4ccccc4s3)o2)cc1` was run?
The viability index was 1.17.

For `c1ccc(CNc2nc(-c3ccccn3)nnc2-c2ccccc2)cc1`, which viability index is on record?
The viability index was 0.374.

With `CN(C)CCCNc1c2ccccc2nc2ccccc12` as the compound, how does the viability index read?
The viability index was 0.0224.

For `COc1ccc(Nc2nc(NN=Cc3cccc([N+](=O)[O-])c3OC)nc(Nc3ccc([N+](=O)[O-])cc3)n2)cc1`, which viability index is on record?
Its viability index is 0.469.

How did the viability index turn out when `O=C(CN1CCN(C(=O)c2ccco2)CC1)Nc1cc(C(F)(F)F)ccc1Cl` was run?
The viability index was 1.11.

`O=[N+]([O-])c1ccc2nc(Nc3ccc(Cl)c(Cl)c3)c(Nc3ccc(Cl)c(Cl)c3)nc2c1` was tested. Which viability index did it give?
Its viability index is 0.0962.

Which viability index does the source give for `Cc1ccc2ccc3ccc(C)nc3c2n1` here?
The viability index was 0.0302.

For `O=C(Nc1cc(Cl)cc(Cl)c1)Nc1cccc(C(F)(F)F)c1`, which viability index is on record?
The viability index was 1.06.

How did the viability index turn out when `O=C(Nc1ccccc1C(=O)O)c1cccc(NC(=O)c2ccco2)c1` was run?
The viability index was 0.73.

For `Cc1ccc(N2C(N)=NC(N)=NC2(C)C)cc1`, which viability index is on record?
Its viability index is 0.985.

`O=C1OC(c2ccccc2)=NC1=C(Cl)Cl` was tested. Which viability index did it give?
The viability index was 1.1.

With `CC(=O)N(C1=C(N2CCC(C)CC2)C(=O)c2ccccc2C1=O)c1cccc(F)c1` as the compound, how does the viability index read?
The viability index was 0.892.

With `Cc1ccc(-c2noc(C3CCN(C(=O)Nc4ccc(C#N)cc4)CC3)n2)o1` as the compound, how does the viability index read?
The viability index was 0.957.

`Oc1c(CN2CCN(Cc3ccc4cccnc4c3O)CC2)ccc2cccnc12` was tested. Which viability index did it give?
The viability index was 0.601.

`O=C(O)CCNc1ccccc1[N+](=O)[O-]` was tested. Which viability index did it give?
Its viability index is 0.971.

Which viability index does the source give for `Oc1ccc(-c2cncnc2)cc1CNC1CCN(Cc2ccccc2)CC1` here?
The viability index was 1.

Which viability index does the source give for `CCN1CCN(c2cc(C)c3cc(NC(=O)c4cncc(Br)c4)ccc3n2)CC1` here?
Its viability index is 0.801.

For `CNC1=C(N(Cc2ccc(Cl)c(Cl)c2)C(C)=O)C(=O)c2ccccc2C1=O`, which viability index is on record?
Its viability index is 0.

With `Cc1cccc(CCNc2cc(C)nc3ncnn23)c1` as the compound, how does the viability index read?
The viability index was 0.982.

With `O=[N+]([O-])c1cc(Br)c(Nc2ccccc2)c([N+](=O)[O-])c1` as the compound, how does the viability index read?
The viability index was 0.0522.

How did the viability index turn out when `CCCN(CCC)CC(O)COc1ccccc1C(=O)Nc1ccccc1` (stereo not given) was run?
The viability index was 0.65.

For `O=C(CNCCc1ccccc1)NC(c1ccccc1)c1ccccc1`, which viability index is on record?
Its viability index is 0.761.

How did the viability index turn out when `O=[N+]([O-])c1ccc(-c2ccc(C=NNc3nc(Nc4ccccc4)nc(Nc4ccccc4)n3)o2)cc1` was run?
The viability index was 0.626.

`O=C(Nc1ccc2oc(-c3cccc4ccccc34)nc2c1)c1ccc([N+](=O)[O-])o1` was tested. Which viability index did it give?
Its viability index is 0.0679.

`N=C1NC(=O)C(=CC=Cc2ccc([N+](=O)[O-])o2)S1` was tested. Which viability index did it give?
Its viability index is 0.0408.

`O=C(Nc1ccc(O)cc1)c1cccc(S(=O)(=O)N2CCCCC2)c1` was tested. Which viability index did it give?
The viability index was 1.03.

`CCCC(=O)N1CCN(c2nc(Cc3ccccc3)c3c(c2C#N)CC(C)(C)OC3)CC1` was tested. Which viability index did it give?
The viability index was 0.568.

With `COc1ccc(-c2nc(NC(=O)CS(=O)(=O)c3ccccc3)sc2C)cc1` as the compound, how does the viability index read?
Its viability index is 1.02.

With `O=[N+]([O-])c1ccc(Nc2nc(NN=Cc3ccccc3I)nc(Nc3ccccc3)n2)cc1` as the compound, how does the viability index read?
The viability index was 0.985.

With `O=c1c(=O)n(Cc2cccc(C(F)(F)F)c2)ccn1CCc1ccccc1` as the compound, how does the viability index read?
The viability index was 0.751.

Which viability index does the source give for `O=C(Nc1ccc(-c2nc3cc(NC(=O)C(c4ccccc4)c4ccccc4)ccc3[nH]2)cc1)C(c1ccccc1)c1ccccc1` here?
The viability index was 0.908.

How did the viability index turn out when `COc1ccc(NC(=O)NCc2cccn2Cc2ccc(F)cc2)cc1OC` was run?
The viability index was 0.952.

`CCOC(=O)C1=C(C)N=c2sc(=Cc3cccc(OCc4cccc5ccccc45)c3)c(=O)n2C1c1ccc(OC)cc1OC` (stereo not given) was tested. Which viability index did it give?
The viability index was 0.924.

For `CC(C)c1nc(N2CCN(C(=S)NCc3ccccc3)CC2)c(C#N)c2c1COC(C)(C)C2`, which viability index is on record?
The viability index was 0.0888.

With `CCN1CCC(NC2CCCc3c2[nH]c2ccc([N+](=O)[O-])cc32)CC1` (stereo not given) as the compound, how does the viability index read?
The viability index was 1.07.

With `C=CCN1C(=O)C(=C2Sc3ccc(OC)cc3N2C)SC1=Nc1ccccc1-c1ccccc1` as the compound, how does the viability index read?
Its viability index is 0.448.

Which viability index does the source give for `CCOC(=O)c1cnc2c(OC)cccc2c1Nc1ccc(C(C)=O)cc1` here?
The viability index was 1.27.

Which viability index does the source give for `O=C(c1cc2n(n1)C(C(F)(F)F)CC(c1ccc3c(c1)OCO3)N2)N1CCN(C(c2ccccc2)c2ccccc2)CC1` (stereo not given) here?
Its viability index is 0.682.

For `COc1ccc(NC(=O)c2cnn(-c3ccccc3)c2NC(=O)c2ccco2)cc1`, which viability index is on record?
The viability index was 0.846.

For `Fc1cccc2sc(Nc3nc(-c4ccccn4)cs3)nc12`, which viability index is on record?
Its viability index is 0.322.

`O=C(NCc1ccccc1)C(c1ccc(F)cc1)N(Cc1ccco1)C(=O)c1cnccn1` (stereo not given) was tested. Which viability index did it give?
The viability index was 0.72.

For `CCN(C(C)=O)C1=C(N2CCOCC2)C(=O)c2ccccc2C1=O`, which viability index is on record?
Its viability index is 0.538.

How did the viability index turn out when `CCSC(Cl)=C(NC(=O)c1ccccc1)[P+](c1ccccc1)(c1ccccc1)c1ccccc1` was run?
Its viability index is 0.0362.

How did the viability index turn out when `C=CCSc1nnc2c(n1)[nH]c1ccc(OCC)cc12` was run?
Its viability index is 0.656.

`Cc1cc(C)n(-c2ncc(-c3ccc([N+](=O)[O-])cc3)cn2)n1` was tested. Which viability index did it give?
Its viability index is 1.02.

`CCOc1ccc(Nc2cc(=O)oc3ccccc23)cc1` was tested. Which viability index did it give?
The viability index was 0.618.

`CC(=O)N(C1=C(N2CCOCC2)C(=O)c2ccccc2C1=O)c1cccc(Cl)c1` was tested. Which viability index did it give?
Its viability index is 0.0385.

`CC(=O)Nc1ccc(-c2nc3c4ccccc4c4ccc(I)cc4c3[nH]2)cc1` was tested. Which viability index did it give?
Its viability index is 0.762.

How did the viability index turn out when `CN(C)CCNc1cc(-c2ccccc2)nc2ccccc12` was run?
The viability index was 0.909.

How did the viability index turn out when `CCOc1ccc(C=C(C#N)c2nc3ccccc3[nH]2)cc1OC` was run?
The viability index was 0.837.

Which viability index does the source give for `O=C(Nc1ccc(-n2cnnn2)cc1)C1CCN(Cc2cc3ccccc3o2)CC1` here?
The viability index was 0.942.

How did the viability index turn out when `CN1CCC(CCNCc2ccc(OCC(O)CN(C)Cc3ccccc3)cc2)CC1` (stereo not given) was run?
The viability index was 0.856.

Which viability index does the source give for `COc1cccc(OC)c1C(=O)Oc1cccc2ccc(C)nc12` here?
Its viability index is 0.706.

With `Cc1ccnc(Nc2nc(-c3ccc(Cl)cc3)cs2)c1` as the compound, how does the viability index read?
Its viability index is 0.938.

How did the viability index turn out when `CC(=O)N(C1=C(N2CCOCC2)C(=O)c2ccccc2C1=O)c1cc(C)cc(C)c1` was run?
Its viability index is 0.0695.

Which viability index does the source give for `CCOC(=O)c1oc2cc(O)c(CC)cc2c(=O)c1-c1ccc2c(c1)OCO2` here?
Its viability index is 1.09.

How did the viability index turn out when `Cc1ccc(-c2nc3cc(NC(=O)c4ccc(Cl)cc4Cl)ccc3o2)cc1` was run?
The viability index was 1.32.

How did the viability index turn out when `CCOc1ccc2[nH]c(=O)c(CN(CCCN3CCOCC3)C(=S)NCCCN(CC)CC)cc2c1` was run?
The viability index was 0.814.

How did the viability index turn out when `CC(C=NNC(N)=S)=NNC(N)=S` was run?
The viability index was 0.131.

With `O=C(CSc1nc2ccccc2c(=O)n1CCCN1CCOCC1)Nc1cccc(S(=O)(=O)N2CCCCCC2)c1` as the compound, how does the viability index read?
Its viability index is 0.969.

`NC(=S)NN=Cc1cc([N+](=O)[O-])ccc1O` was tested. Which viability index did it give?
The viability index was 0.176.

How did the viability index turn out when `CC(=O)N(C1=C(N2CCOCC2)C(=O)c2ccccc2C1=O)c1ccc(Br)cc1` was run?
Its viability index is 0.408.

For `O=[N+]([O-])c1ccc2nc(Nc3ccccc3)c(Nc3ccccc3)nc2c1`, which viability index is on record?
Its viability index is 0.481.

For `CC(C)Nc1nc(-c2cccnc2)nc2ccccc12`, which viability index is on record?
The viability index was 1.12.
